test system: Aedes aegypti larvae; experiment: larval motility relative to same well at 0 h (fraction); higher = more motile (less active compound), active = 0.4 or less; settings: 10 µM; 2 h
Experimental: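 MMV Pandemic Response Box compounds were tested at 10 µM (1% v/v DMSO) on Aedes aegypti larvae (18-24 h after hatching, about 10 per well, 96-well plates). Motility was quantified with INVAPP (200-frame movies) at 0, 2 and 24 h. Each well's motility was divided by its own 0 h score, and the median of 3 independent screens is reported.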

Question: With `CC1CN(c2ncnc3c2c(-c2ccccc2)cn3-c2ccc(F)cc2)CC(C)O1` (stereo not given) as the compound, how does the larval motility read?
Answer: 0.791 (inactive)

Question: Which larval motility does the source give for `O=C(NCc1ccc(F)cc1)c1c(O)c2ncccc2[nH]c1=O` here?
Answer: 0.718 (inactive)

Question: How did the larval motility turn out when `NC(=O)c1cnc2ccc(S(=O)(=O)c3ccccc3)cc2c1Nc1ccc(O)cc1` was run?
Answer: 1.25 (inactive)

Question: With `Clc1ccc(COC(Cn2ccnc2)c2ccc(Cl)cc2Cl)c(Cl)c1` (stereo not given) as the compound, how does the larval motility read?
Answer: 0.499 (inactive)

Question: `C(=C\c1nc2ccccc2[nH]1)/c1ccc2c(c1)OCO2` was tested. Which larval motility did it give?
Answer: 0.765 (inactive)

Question: Which larval motility does the source give for `COc1cc(C(C(=O)NC2CCCCC2)N(C(=O)Cc2c[nH]c3ccccc23)c2ccc(C(C)C)cc2)cc(OC)c1OC` (stereo not given) here?
Answer: 1.42 (inactive)

Question: `Cc1c(N)cccc1Cn1ccc(OCCc2cccs2)cc1=O` was tested. Which larval motility did it give?
Answer: 0.953 (inactive)

Question: `O=S(=O)(Nc1cccc2cccnc12)c1ccccc1` was tested. Which larval motility did it give?
Answer: 0.587 (inactive)

Question: Which larval motility does the source give for `CCc1ccc(C2CC(C(F)(F)F)n3ncc(C(=O)NCc4ccc(OC)cc4)c3N2)cc1` (stereo not given) here?
Answer: 0.923 (inactive)

Question: For `CCOc1ccc(/C=N/NC(=O)C2CC2c2ccc(C(C)(C)C)cc2)cc1OCC` (stereo not given), which larval motility is on record?
Answer: 1.29 (inactive)

Question: `CNc1nc(=O)[nH]cc1F` was tested. Which larval motility did it give?
Answer: 0.634 (inactive)

Question: How did the larval motility turn out when `CCN(CC)CCCC(C)Nc1ccnc2cc(Cl)ccc12` (stereo not given) was run?
Answer: 0.715 (inactive)

Question: With `Cc1cc(C2CCCCC2)n(O)c(=O)c1` as the compound, how does the larval motility read?
Answer: 0.66 (inactive)

Question: With `Fc1ccc(-n2cc(Cn3c(-c4cccc(F)c4)nc4ccccc43)nn2)cc1` as the compound, how does the larval motility read?
Answer: 0.761 (inactive)

Question: For `O=C(c1cc(O)nc2ccccc12)N1CCN(c2ccccc2)CC1`, which larval motility is on record?
Answer: 0.848 (inactive)

Question: For `CCc1cc(O)c(Oc2ccc(C(N)=O)cc2F)cc1F`, which larval motility is on record?
Answer: 0.539 (inactive)

Question: `Nc1nc(=O)c(Br)c(-c2cccc(Cl)c2)[nH]1` was tested. Which larval motility did it give?
Answer: 0.895 (inactive)

Question: For `Nc1cc(-c2nc3ccccc3[nH]2)n[nH]c1=O`, which larval motility is on record?
Answer: 1.17 (inactive)

Question: With `N=C(N)c1ccc(COc2ccc(Cl)cc2)cc1` as the compound, how does the larval motility read?
Answer: 1.16 (inactive)

Question: How did the larval motility turn out when `Cc1ccc(C)c(OCCCCCCN2C[C@H](O)[C@@H](O)[C@H](O)[C@H]2CO)c1` was run?
Answer: 0.635 (inactive)

same assay, conditions: 10 µM; 24 h

Question: `CC1CN(c2ncnc3c2c(-c2ccccc2)cn3-c2ccc(F)cc2)CC(C)O1` (stereo not given) was tested. Which larval motility did it give?
Answer: 0.856 (inactive)

Question: With `O=C(NCc1ccc(F)cc1)c1c(O)c2ncccc2[nH]c1=O` as the compound, how does the larval motility read?
Answer: 0.908 (inactive)

Question: `NC(=O)c1cnc2ccc(S(=O)(=O)c3ccccc3)cc2c1Nc1ccc(O)cc1` was tested. Which larval motility did it give?
Answer: 1.01 (inactive)

Question: Which larval motility does the source give for `Clc1ccc(COC(Cn2ccnc2)c2ccc(Cl)cc2Cl)c(Cl)c1` (stereo not given) here?
Answer: 0.677 (inactive)

Question: With `C(=C\c1nc2ccccc2[nH]1)/c1ccc2c(c1)OCO2` as the compound, how does the larval motility read?
Answer: 1.01 (inactive)

Question: For `COc1cc(C(C(=O)NC2CCCCC2)N(C(=O)Cc2c[nH]c3ccccc23)c2ccc(C(C)C)cc2)cc(OC)c1OC` (stereo not given), which larval motility is on record?
Answer: 1.32 (inactive)

Question: `Cc1c(N)cccc1Cn1ccc(OCCc2cccs2)cc1=O` was tested. Which larval motility did it give?
Answer: 0.875 (inactive)

Question: With `O=S(=O)(Nc1cccc2cccnc12)c1ccccc1` as the compound, how does the larval motility read?
Answer: 0.61 (inactive)

Question: With `CCc1ccc(C2CC(C(F)(F)F)n3ncc(C(=O)NCc4ccc(OC)cc4)c3N2)cc1` (stereo not given) as the compound, how does the larval motility read?
Answer: 1.29 (inactive)

Question: For `CCOc1ccc(/C=N/NC(=O)C2CC2c2ccc(C(C)(C)C)cc2)cc1OCC` (stereo not given), which larval motility is on record?
Answer: 1.4 (inactive)

Question: `CNc1nc(=O)[nH]cc1F` was tested. Which larval motility did it give?
Answer: 0.909 (inactive)

Question: `CCN(CC)CCCC(C)Nc1ccnc2cc(Cl)ccc12` (stereo not given) was tested. Which larval motility did it give?
Answer: 0.484 (inactive)

Question: For `Cc1cc(C2CCCCC2)n(O)c(=O)c1`, which larval motility is on record?
Answer: 1.09 (inactive)

Question: Which larval motility does the source give for `Fc1ccc(-n2cc(Cn3c(-c4cccc(F)c4)nc4ccccc43)nn2)cc1` here?
Answer: 0.415 (inactive)

Question: Which larval motility does the source give for `O=C(c1cc(O)nc2ccccc12)N1CCN(c2ccccc2)CC1` here?
Answer: 0.897 (inactive)

Question: `CCc1cc(O)c(Oc2ccc(C(N)=O)cc2F)cc1F` was tested. Which larval motility did it give?
Answer: 0.942 (inactive)

Question: `Nc1nc(=O)c(Br)c(-c2cccc(Cl)c2)[nH]1` was tested. Which larval motility did it give?
Answer: 0.972 (inactive)

Question: `Nc1cc(-c2nc3ccccc3[nH]2)n[nH]c1=O` was tested. Which larval motility did it give?
Answer: 1.18 (inactive)

Question: How did the larval motility turn out when `N=C(N)c1ccc(COc2ccc(Cl)cc2)cc1` was run?
Answer: 0.589 (inactive)

Question: `Cc1ccc(C)c(OCCCCCCN2C[C@H](O)[C@@H](O)[C@H](O)[C@H]2CO)c1` was tested. Which larval motility did it give?
Answer: 0.552 (inactive)
